This is a sample that favours compounds with a hit; in the whole collection about 0.51% have one here.
FMDV RLuc: shows antiviral activity in FMDV Renilla assay; FMDV replicon cells, Renilla luciferase signal; Potency, µM (highest dose often 57.5 µM), without a hit: at the top dose activity change, negative = inhibition, hits mostly inhibitors; 120,000 tested, 0.32% active; note: nearly all actives have a fitted effect of over 55% in size
FMDV FLuc: antivirals against foot and mouth disease virus | FMDV antiviral cell assay, firefly luciferase signal | 120,000 tested, 0.23% active | Potency, µM (doses to about 57.5 µM), for inactives: at the highest dose activity change, negative = inhibition, hits mostly inhibitors | AID 1745856; note: nearly all actives have a fitted effect of over 60% in size
An asterisk follows results filed as active; ? = inconclusive. Calls come from the whole dose curve. % is set by controls: 0 for no effect and ±100 for the full control effect; potency is the fitted concentration of half-maximal effect.

SMILES	FMDV RLuc	FMDV FLuc
COc1ccc(C(=O)Nc2nc(-c3nnn(-c4ccc(F)cc4F)c3C)ns2)cc1	15.2%	43.3%
CC1CC1c1ccc(/C=C/C(=O)N(Cc2ccccc2)C2CC2)o1 (stereo not drawn)	42.2%	31.5%
Cc1cc(C)cc(Oc2ccc(C#N)c(C#N)c2)c1	21.2%	0.0%
Cc1ccc(C(=O)Nc2nc(-c3nnn(-c4cccc(Cl)c4C)c3C)ns2)cc1C	5.01µM*	3.55µM*
Cc1ccc2c(=O)cc(C(=O)Nc3nonc3-c3ccc4c(c3)CCCC4)oc2c1	15.8%	4.4%
COCCn1c(Br)nc2c1c(=O)[nH]c(=O)n2C	-10.6%	-0.3%
COC(=O)C1CN(Cc2ccc(OC)cc2)CCS(=O)(=O)N1Cc1ccc(C(F)(F)F)cc1 (stereo not drawn)	?	31.6µM*
N#CC(/C(=N/S(=O)(=O)c1ccccc1)c1ccccc1)c1nc2ccccc2s1 (stereo not drawn)	1.1%	28.2µM*
Cn1nc(C(=O)Nc2cccc(C(F)(F)F)c2)c2c1-c1ccccc1OC2	-16.4%	-0.3%
COc1cccc(C(=O)N2CCC(c3nc4ccccc4s3)CC2)c1	-3.9%	-8.5%
COc1ccc(/C=C\c2onc(C)c2S(=O)(=O)N2CCC(C(=O)Nc3ccc(F)cc3F)CC2)cc1	28.2µM*	31.6µM*
Cc1cc(C(O)(C(F)(F)F)C(F)(F)F)cc(C)c1OC(=O)c1ccccc1F	-30.0%	44.0%
O=C(CSc1ncnc2ccccc12)Nc1cccc(F)c1	-11.9%	0.0%
CCCc1nc(Cn2cnc3c2c(=O)n(C)c(=O)n3C)cs1	10µM*	10µM*
CCc1ccc(OCc2nnc(SCc3cc(=O)c4ccccc4[nH]3)n2CC)cc1	15.8µM*	?
CC12CC[C@H]3[C@@H](CCC4(O)CC(O[N+](=O)[O-])CCC34CO[N+](=O)[O-])C1(O)CCC2C1=CC(=O)OC1 (stereo partly drawn)	10µM*	?
CCOc1ccc(C(=O)Nc2ccc3oc(-c4ccncc4)nc3c2)cc1Br	6.31µM*	?
CCc1c(C)sc(NC(=O)c2c(F)c(F)c(F)c(F)c2F)c1C#N	-8.4%	-6.6%
Cc1ccc(NC(=O)N2CCN(c3cc(-c4noc(C)n4)ccc3C)CC2)c(C)c1	-3.7%	11.4%
CCn1cc(C(=O)c2cc(F)ccc2O)cc1-c1nc2ccccc2c(=O)[nH]1	0.6%	1.6%
O=C(Nc1cccc(S(=O)(=O)N2CCCCC2)c1)c1ccc(OCc2cn3ccccc3n2)cc1	0.0%	0.0%
COc1ccc(C(=O)Nc2ccc3nc(SCC(=O)N(C)c4ccccc4)sc3c2)cc1	28.2µM*	?
O=C(CN1CCN(CC(=O)NC2CCCCC2)CC1)Nc1ccc(Cl)c(C(F)(F)F)c1	-21.9%	-20.4%
COc1ccc(CNC(=O)c2nccnc2N)cc1	-19.4%	28.3%
COc1ccc(-c2cc(C(F)(F)F)nc(S(=O)(=O)CCCC(=O)Nc3ccccc3C(F)(F)F)n2)cc1OC	-9.3%	-15.1%
SMILES	FMDV RLuc	FMDV FLuc
Cc1ccc(Cl)cc1-n1nnc(-c2nsc(NC(=O)c3ccccc3Cl)n2)c1C	-15.4%	111.5%
Cc1ccc(OCC(=O)Nc2ccc3c(C)cc(=O)oc3c2)cc1	-13.5%	24.7%
O=C1CCC(C(=O)OCc2cc(=O)oc3cc(O)ccc23)=NN1	-2.1%	11.6%
Cn1c(=O)c2c(ncn2Cc2ccc(Cl)c(Cl)c2)n(C)c1=O	?	-28.3%
COc1ccc(-c2noc(CCCC(=O)Nc3ccc(S(=O)(=O)N4CCCCCC4)cc3)n2)cc1	?	31.6µM*
O=C(NC1CCCC1)c1ccc2c(c1)N(Cc1ccc(F)cc1)C(=O)c1ccccc1S2	17.9%	-21.8%
CCc1ccc(CNC(=O)c2cc3cc(C)ccc3[nH]2)cc1	0.2%	60.1%
N=C(N)c1ccc(OCc2ccncc2)cc1	4.9%	2.3%
COc1ccc(NC(=O)c2nc(S(=O)(=O)Cc3ccc(C)cc3)ncc2Cl)cc1	13.9%	0.0%
O=C(C1CCC(CNS(=O)(=O)c2ccc(Br)s2)CC1)N1CCN(c2ccc(F)cc2)CC1 (stereo not drawn)	6.31µM*	?
CNc1snc(C)c1C(=O)OCc1csc(-c2ccc(F)cc2)n1	0.708µM*	?
CC(C)c1nc(C#N)c(N2CCN(c3ccccc3)CC2)o1	5.4%	18.8%
COc1ccc(C2CCCN2Cc2coc(-c3ccc(F)cc3)n2)cc1 (stereo not drawn)	-2.4%	7.9%
CC1OC(OC2CCC3(C=O)[C@H]4CCC5(C)C(C6=CC(=O)OC6)CCC5(O)[C@@H]4CCC3(O)C2)CC2OC(C)(C)OC12 (stereo partly drawn)	1.26µM*	1µM*
CCc1ccccc1Nc1nn2c(=O)c3ccc(C(=O)NC(C)c4ccccc4)cc3nc2s1 (stereo not drawn)	?	11.2µM*
CCc1ccccc1NC(=O)c1nn(C)c(=O)c2ccccc12	3.7%	0.0%
Cc1cccc(-c2noc(-c3ccc(N4CCOCC4)c([N+](=O)[O-])c3)n2)c1	1.6%	-23.3%
CCOc1ccc(Nc2nc(N3CCOCC3)c3cnn(C)c3n2)cc1	3.4%	1.9%
COc1ccc(CCNC(=O)c2cc(=O)c3ccccc3o2)cc1OC	-12.9%	-20.5%
CCOC(=O)Cn1nc(C)c(NC(=O)COc2ccc(Cl)cc2C)c1C	10µM*	?
Cc1cccc(COc2ccc(CNC(=O)c3nccnc3N)cc2)c1	14.1µM*	?
CCC1CCC(N(C(=O)Cc2nc(-c3cccs3)oc2C)C2CC2)CC1 (stereo not drawn)	-20.2%	35.5µM*
N#Cc1ccc(CN2CCN(C(=O)c3ccc(Cn4nnc5ccccc54)cc3)CC2)cc1	5.01µM*	6.31µM*
Nc1nccnc1C(=O)NCc1ccnc(Oc2ccc(F)cc2)c1	12.6µM*	?
O=C1c2c(O)ccc(O)c2C(=O)c2c(NCCNCCO)ccc(NCCNCCO)c21	?	28.2µM*
SMILES	FMDV RLuc	FMDV FLuc
Cc1cc(C)cc(NC(=O)C2CCN(c3nnc(-n4c(C)ccc4C)s3)CC2)c1	-2.9%	22.0%
Cc1cccc(-c2noc(-c3ccc(N4CCCC4)c([N+](=O)[O-])c3)n2)c1	6.8%	8.91µM*
CN(C)c1ccc(CNC(=O)Cn2c(=O)oc3cc(S(=O)(=O)N4CCCCCC4)ccc32)cc1	20µM*	?
O=S1(=O)C=CC2ON=C(c3c(Cl)cccc3Cl)C21 (stereo not drawn)	31.6µM*	?
CCCSc1ncc(Cl)c(C(=O)Nc2ccc(C)cc2C)n1	-3.8%	-10.0%
CCc1ccc(-c2cc(C(=O)O)c3ccc(C)c(C)c3n2)cc1	1.5%	4.0%
Cc1csc(NC(=O)c2ccc(Oc3ccc(Br)cc3)nc2)n1	12.6µM*	?
CCCn1c(=O)[nH]c(=O)c2c1nc(-c1ccc(OC)c(C)c1)n2CCOC	-11.9%	-7.3%
CN(C)S(=O)(=O)N1CC=C(c2c[nH]c3ccccc23)CC1	-4.4%	64.9%
Cc1nc(N2CCC(C(=O)Nc3cccc(Cl)c3C)CC2)c2c(C)c(C)oc2n1	-2.7%	-3.4%
CCOc1ccc(C2/C(=C(\O)c3ccc(C)c(F)c3)C(=O)C(=O)N2Cc2ccco2)cc1OC (stereo not drawn)	9.3%	-7.0%
CN(C)C(=O)/C=C/c1ccc(-c2ccccc2F)o1	34.5%	228.7%
COc1ccc(OC)c(-c2cc3ccc(OCC#N)cc3oc2=O)c1	95.0%	0.0%
O=C(/C=C/c1c(Cl)cccc1Cl)c1ccc(OC(F)F)cc1	68.5%	0.0%
CCc1ccccc1Nc1nn2c(=O)c3ccc(C(=O)NCCc4ccccc4)cc3nc2s1	0.0%	0.0%
CCn1nc(C(=O)Nc2nc(-c3cccs3)cs2)c2ccccc2c1=O	-26.3%	75.3%
CCOc1ccccc1CNCc1c(C(=O)O)n(Cc2ccccc2)c2cc(OC)ccc12	1.4%	-20.5%
CCOc1ccc(Cn2cnc3c2c(=O)n(C)c(=O)n3C)cc1OCC	11.2µM*	12.6µM*
Cc1ccccc1OCC(=O)N1CCC(c2nc3ccccc3s2)CC1	-9.8%	-6.3%
O=c1oc2ccccc2c(NC2CCCC2)c1NS(=O)(=O)c1ccccc1Cl	24.8%	5.8%

From PubChem
